Among the data in PubChem BioAssay (NCI) are growth values, retold here.

About 83,000 compounds went through this panel and 20% of them were active in at least one assay; those are over-represented in the sample as a whole.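 Interpretation: 100, growth as untreated; towards 0, rising growth inhibition; 0, no net growth; 0 to -100, cell death. Compounds scoring below 10 were considered active.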 A number with no mark means an inactive call. Calls of active or inactive are those of the source.

Holding throughout (test): NCI-60 one-dose screen, 48 h (100 = growth as untreated, 0 = no growth, -100 = all killed)
Common to all, as to settings: 10 µM unless noted

For assay [1], the system named is DU-145 prostate.
The subject of assay [2] is K-562 leukemia.
In assay [3] the test system is MALME-3M melanoma.
Assay [4] deals with MDA-MB-231 breast.
Assay [5] has as its system RXF 393 renal.
The test system of assay [6] is SF-268 CNS.
The test system of assay [7] is SF-295 CNS.
Assay [8] relates to SF-539 CNS.
The test system of assay [9] is UACC-257 melanoma.
Assay [10] relates to M14 melanoma.
Assay [11] deals with HCT-15 colon.
Assay [12] concerns HT29 colon.
The test system of assay [13] is SNB-75 CNS.
The test system of assay [14] is SNB-19 CNS.
Assay [15] has as its system U251 CNS.
For assay [16], the system named is PC-3 prostate.
The test system of assay [17] is SK-MEL-5 melanoma.
In assay [18] the test system is UACC-62 melanoma.
Assay [19] has as its system LOX IMVI melanoma.
Assay [20] relates to SK-MEL-28 melanoma.

For `O=C(O)[C@@H](Cc1ccc2ccccc2c1)NC(=O)n1c2ccccc2c2ccccc21`, the growth in [1] is 19.4%; in [2], 11.6%; in assay [3] it was 22%; in [4], 15.6%; in [5], 14.6%; in assay [6] it was 42.5%. The growth in assay [7] was 11.6%; in assay [8], 1.16% (active); in assay [9] it was 57.7%; in [10], 4.26% (active); in assay [11] it was 21.1%; in assay [12], 4.59% (active). Moreover, the growth was 20.1% in [13]; 25.4% in [14]; 14.8% in assay [15]; 26.7% in [16]; 3.91% (active) in assay [17]; 18.3% in assay [18]. Also, the results for the growth in [19] and in assay [20] were 35.9% and 63.3%, respectively.

Turning to `Cc1nc2c(=O)nc3s/c(=C\c4ccco4)c(=O)n3c2nc1C`, the growth in assay [1] was 103%; in [2] it was 102%; in assay [3] it was 82.1%; in assay [4] it was 93.8%; in assay [5], 112%; in [6], 100%. The growth in assay [7] is 91.2%; in assay [8] it was 90.3%; in assay [9], 96.1%; in assay [10] it was 93.7%; in assay [11] it was 106%; in [12], 100%. For the same compound, the growth in assay [13] is 85.4%; in assay [14], 96.8%; in assay [15] it was 93.5%; in assay [16], 97.6%; in assay [17] it was 104%; in [18], 92.4%. Besides, the values for the growth in assay [19] and in assay [20] were 90.2% and 100%, respectively.

As for `NC(=O)c1cccc([C@@H]2O[C@H](CO)[C@@H](O)[C@H]2O)c1`, the growth was 66.5% in assay [1]; 27% in [2]; 103% in [3]; 55.5% in assay [4]; 73.3% in [5]; 48% in [6]. Moreover, the growth is 65.7% in assay [7]; 14.4% in [8]; 97.7% in [9]; 17.1% in assay [10]; 12.8% in assay [11]; 54% in assay [12]. Also, the growth in [13] was 9.91% (active); in [14] it was 54.2%; in assay [15] it was 41.1%; in assay [16], 47.8%; in assay [17], 97.4%; in [18] it was 88.6%. The growth is 91.5% in [19] and 62.1% in assay [20].

In the case of `CCOC(=O)CC1CSC(Nc2ccccc2)=N1` (stereo not given), the growth is 103% in assay [1]; 96.4% in assay [2]; 102% in [3]; 105% in [4]; 114% in assay [5]; 98.7% in assay [6]. For the same compound, the growth in assay [7] was 104%; in [8], 105%; in assay [9] it was 97.9%; in assay [10] it was 103%; in assay [11], 107%; in [12] it was 96.8%. In addition, the growth in [13] is 99.7%; in assay [14], 104%; in [15] it was 99.5%; in [16], 99.9%; in assay [17], 103%; in [18] it was 99.7%. The growth in assay [19] was 97.3%; in [20], 115%.

For the compound `O=C(/C=C/C12c3ccccc3C(c3ccccc31)C1C(=O)NC(=O)C12)c1ccc(Br)cc1` (stereo not given), the growth in assay [1] was 46.6%; in [2], 21.6%; in assay [3] it was 80.5%; in [4] it was 52.6%; in assay [5], 25.4%; in assay [6], 60.6%. Moreover, the growth was 71% in assay [7]; 77.9% in [8]; 61.7% in [9]; 62.6% in assay [10]; 36.1% in [11]; 20.1% in [12]. Also, the growth was 55.7% in assay [13]; 51.3% in assay [14]; 29.2% in [15]; 29.8% in [16]; 67.8% in assay [17]; 46.7% in assay [18]. Moreover, the growth in assay [19] was 21%; in [20], 50.6%.

`NC(=O)c1c(NC(=O)c2cccs2)sc2c1CCC(=O)C2`: the growth in assay [1] is 80.3%; in [2], 10.3%; in assay [3], 67%; in assay [4] it was 26.1%; in assay [5] it was 46.4%; in assay [6], 30.3%. Besides, the growth in assay [7] was 86.9%; in assay [8], -3.38% (active); in [9], 63.7%; in [10] it was 26.1%; in assay [11] it was 16.2%; in assay [12] it was 46.3%. Moreover, the growth was 28.3% in [13]; 40.2% in assay [14]; 14.9% in [15]; 10.5% in assay [16]; 71.5% in assay [17]; 4.69% (active) in assay [18]. For the same compound, the growth was 30.3% in assay [19] and 50.7% in assay [20].

As for `CCCCNc1cc(-c2cn[nH]c2-c2cc(C)cc(OC)c2)nc(-c2cccnc2)n1`, the growth in [1] is 93.6%; in assay [2] it was 80.1%; in [3] it was 100%; in assay [4], 69.8%; in assay [5], 71.9%; in assay [6], 98.4%. The growth in [7] is 91.5%; in assay [8], 81.7%; in assay [9], 110%; in [10], 98.7%; in assay [11], 82.7%; in assay [12], 95.1%. Further, the growth in assay [13] is 76.2%; in assay [14], 95.6%; in assay [15], 87.3%; in [16] it was 80.9%; in assay [17], 77.4%; in [18] it was 80.2%. For the same compound, the growth in [19] was 91.2%; in assay [20], 96.4%.

Regarding `COc1cccc(CNc2c3ccccc3nc3ccccc23)c1`, the growth was 53.3% in assay [1]; 6.57% (active) in assay [2]; 44% in [3]; 49.9% in assay [4]; 13.8% in assay [5]; 71.2% in assay [6]. In addition, the growth in assay [7] was 36%; in [8] it was 19.4%; in assay [9] it was 55%; in assay [10] it was 35.2%; in assay [11], 24.4%; in [12] it was 18.7%. The growth in assay [13] is 56.9%; in [14] it was 36%; in assay [15], 38.7%; in assay [16] it was 38.9%; in assay [17], 57.6%; in assay [18], 63.5%. Besides, the growth is 19.8% in [19] and 81.2% in assay [20].
